# Results taken from PubChem BioAssay (NCATS).
# Values without a mark were called inactive. Inconclusive results are not listed. Entries that show only a call come without a potency. Active and inactive are the calls of the source. The call rests on the fitted dose curve; in most records, active means well fitted curve in the direction sought with a large enough effect; inconclusive means small, poorly fitted or top-dose-only effect, or another doubt; inactive means no such curve, though single readings can be large; an effect the other way counts as inactive or inconclusive. Starred links: 1 amine or outer side, 2 acyl side, 3 side chain; linkers in the order of their positions; H or OH if unused. Positions of bridges follow the written chain, without caps; N, C: chain ends. Non-standard residues stand in square brackets, D forms with d. Residues, ends and D or L forms follow the SMILES beside them. Chains are numbered I, II in the order given. ξ: configuration not given here. *: point of attachment. Actinocin(9to1) = Cc1c2oc3c(C)ccc(C(=O)[*:1])c3nc-2c(C(=O)[*:2])c(N)c1=O; Octanoyl(6-Me) = CCC(C)CCCCC(=O)*; ξThr(3R) = C[C@@H](O)C(N)C(=O)O; NMeV = CN[CH](C(=O)O)C(C)C; dDab = NCC[C@@H](N)C(=O)O; Dab = NCC[C@H](N)C(=O)O; Sar = CNCC(=O)O
# Assays:
# [1] = qHTS to identify inhibitors of the type 1 interferon - major histocompatibility complex class I in skeletal muscle: primary screen against the NCATS Mechanism Interrogation Plate v5.0 (MIPE) Libary (AID 1347411); further: nearly all actives have a fitted effect of over 65% in size; further: potency means the concentration at half of the fitted maximal effect
# Summary of the method: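 HLA-B HiBit myoblasts, dexamethasone-free medium + 4 ng/ml IFN-b, 24 h compound, 11-pt 1:3 from 46 uM final. Readout: Nano-Glo HiBiT lytic luminescence after 10 min lysis, RT.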
# [2] = target: Calcium and integrin-binding protein 1 (Homo sapiens) (UniProt Q99828); assay: Primary qHTS for Identification of Calcium Integrin Binding Protein 1 (CIB1) Competitor (AID 1508620);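 further: GST tagged CIB1 binding a fluorescein labelled alphaIIb integrin peptide tracer; top concentration of the series differs between compounds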
# Summary of the method: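 CIB1-GST (1 uM final) and compound incubated 15 min at room temperature before adding FITC-alphaIIb peptide tracer (100 nM final). Competition for binding read by fluorescence polarization (ex 480, em 540) after another 15 min at room temperature.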
# [3] = Primary qHTS for small molecule stabilizers of the endoplasmic reticulum resident proteome: Secreted ER Calcium Modulated Protein (SERCaMP) assay (AID 1508630)
# Summary of the method: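 The SH-SY5Y reporter protocol was run at 3 concentrations up to 38.3 uM (primary) or 11 concentrations (follow-up): 16 h compound, 100 nM thapsigargin for 4 h, then extracellular luciferase luminescence.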
# [4] = Validation qHTS assay for inhibitors of Activation Induced Cytidine Deaminase (AID): UDG Counterscreen signal (AID 1347427)
# Excerpt: Assay Provider (PI) Patricia Gearhart Ph.D.
# National Institute on Aging
# National Institute of Health (NIH), Bethesda, MD
# Assay Provider (PI) Rahul Kohli Ph.D.
# Perelman School of Medicine
# University of Pennsylvania, Philadelphia, PA
# Activation-Induced Deaminase (AID) is a cytosine deaminase which converts cytosine into uracil within stretches of ssDNA. The presence of uracil in DNA initiates a cascade of mutagenic DNA repair to introduce point mutations and DNA double strand breaks. Specific targeting of AID to the immunoglobulin heavy chain loci (Igh) promotes mutagenesis in the antibody variable region for somatic hypermutation (SHM) or switch regions leading to class switch recombination (CSR). However, AID also plays a role in accumulating unnecessary mutations across the genome. Mis-targeting of AID results in the initiation of tumor development and leads to greater drug resistance among cancer cells when continually expressed. To identify an AID inhibitor, a small molecule library will be screened in collaboration with NCATS core facility at NIH. To confirm biological function, inhibitors will be examined in an in vitro murine B-cell activation assay and subsequent secondary validation screens. Top molecules will be further screened to identify inhibitory efficacy against a wild type primary splenocytes assay. […]
# A FRET based analysis of cytosine deamination, was developed to identify potential inhibitors of AID catalytic activity. This screen has two signal output, Read 1 evaluates the AID inhibition response. The second readout (Read 2) evaluates UDG response and is uses as a counterscreen to exclude false positive inhibitors. […]
# 9a; Detection; fluorescence (Read 1: AID); EnVision (PerkinElmer) plate reader, 540 excitation and 590 emission filters
# 9b; Detection; fluorescence (Read 2: UDG); EnVision (PerkinElmer) plate reader, 560 excitation and 665 emission filters […]
# 9a; Fluorescence signal (column label AID) was read using the EnVision plate reader. […]
# 9b; Fluorescence signal (column label UDG) was read using the EnVision plate reader. […]
# [5] = target: Single-stranded DNA cytosine deaminase (Homo sapiens) (UniProt Q9GZX7); assay: Validation qHTS assay for inhibitors of Activation Induced Cytidine Deaminase (AID): AID signal (AID 1347429)
# Summary of the method: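 AID+UDG coupled FRET deamination; cpds up to 114 uM final; DJC20/DJC23 substrate, 4 hr RT; NaOH stop, 30 min RT; read Ex 540/Em 590.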
# [6] = Primary qHTS for inhibitors of La Crosse Virus (LACV) - induced cell death in SH-SY5Y cells (AID 1508616);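 further: top concentration of the series differs between compounds; higher means more rescue of cells from virus-induced death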
# Summary of the method: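 Cytopathicity rescue screen: compounds pinned onto SH-SY5Y cells, which are then infected with LACV (MOI 0.01) and held 6 days at 37C. Percent activity is scaled between infected DMSO control and uninfected DMSO control.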
# Chain of Calcium and integrin-binding protein 1 (Homo sapiens) (Q99828 whole entry, looked up): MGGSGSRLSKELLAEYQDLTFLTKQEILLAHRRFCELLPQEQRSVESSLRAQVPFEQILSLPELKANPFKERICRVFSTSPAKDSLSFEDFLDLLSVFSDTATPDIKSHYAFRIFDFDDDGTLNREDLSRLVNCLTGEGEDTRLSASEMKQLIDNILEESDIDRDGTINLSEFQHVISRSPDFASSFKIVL
# Chain of Single-stranded DNA cytosine deaminase (Homo sapiens) (Q9GZX7 whole entry, looked up): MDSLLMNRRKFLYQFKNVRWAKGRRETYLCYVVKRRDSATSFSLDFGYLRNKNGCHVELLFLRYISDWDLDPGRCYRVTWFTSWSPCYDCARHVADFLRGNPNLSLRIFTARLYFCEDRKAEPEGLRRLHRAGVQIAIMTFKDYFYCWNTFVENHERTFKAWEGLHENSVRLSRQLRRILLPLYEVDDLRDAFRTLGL
smiles,measurement,setting,value
COc1ccc(S(=O)(=O)Nc2cc(-c3c(O)ccc4ccccc34)c(O)c3ccccc23)cc1,Potency,[1],16.5 µM (active)
same,Potency,[2],inactive
same,outcome,[3],inactive
C[N+](C)([O-])CCNc1ccc(NCC[N+](C)(C)[O-])c2c1C(=O)c1c(O)ccc(O)c1C2=O,Potency,[1],inactive
same,Potency,[2],inactive
same,outcome,[3],inactive
CC(=O)NC(CS)C(=O)O (stereo not given),Potency,[1],inactive
same,Potency,[2],inactive
same,outcome,[3],inactive
Cn1cc(CNCC2CCN(c3ncc(C(=O)NO)cn3)CC2)c2ccccc21,Potency,[1],0.117 µM (active)
same,Potency,[2],inactive
same,outcome,[3],inactive
COc1cc2ncnc(Nc3cccc(Br)c3)c2cc1OC,Potency,[1],10.4 µM (active)
same,Potency,[2],inactive
same,outcome,[3],inactive
O=C(Nc1cccc(Nc2ncc(Br)c(NCCc3cnc[nH]3)n2)c1)N1CCCC1,Potency,[1],5.87 µM (active)
same,Potency,[2],inactive
same,outcome,[3],inactive
CC(Oc1ccc(O)cc1)(P(=O)(O)O)P(=O)(O)O,Potency,[1],inactive
same,Potency,[2],inactive
same,outcome,[3],inactive
N=c1ccn2c(n1)O[C@H]1[C@@H](O)[C@@H](CO)O[C@H]12,Potency,[1],inactive
same,Potency,[2],inactive
same,outcome,[3],inactive
CCCCOc1ccc(C(=O)Nc2ccc(F)cc2F)cc1,Potency,[1],inactive
same,Potency,[2],inactive
same,outcome,[3],inactive
Cc1cc(O)c2c(c1)C(=O)c1cccc(O)c1C2=O,Potency,[1],inactive
same,Potency,[2],inactive
same,outcome,[3],inactive
CCC(C)CCCCC(=O)N[C@@H](CCN)C(=O)NC(C(=O)N[C@H](CCN)C(=O)N[C@@H]1CCNC(=O)C([C@@H](C)O)NC(=O)[C@@H](CCN)NC(=O)[C@@H](CCN)NC(=O)[C@@H](CC(C)C)NC(=O)[C@H](Cc2ccccc2)NC(=O)[C@H](CCN)NC1=O)[C@@H](C)O (stereo partly drawn) ({Octanoyl(6-Me)}-[Dab][ξThr(3R)][dDab][dDab][Dab]F[dL][dDab][dDab][ξThr(3R)]; lactam 4-C),Potency,[1],inactive
same,Potency,[2],inactive
same,outcome,[3],inactive
COc1ccc(Nc2nccc(NCCO)n2)cc1,Potency,[1],inactive
same,Potency,[2],inactive
same,outcome,[3],inactive
CC(=O)O[C@H]1C[C@@H]2CC[C@H]3[C@H]4C[C@H]([N+]5(C)CCCCC5)[C@@H](OC(C)=O)[C@@]4(C)CC[C@@H]3[C@@]2(C)C[C@H]1[N+]1(C)CCCCC1,Potency,[1],inactive
same,Potency,[2],inactive
same,outcome,[3],inactive
N#Cc1c(C2CCNCC2)cc(-c2c(O)cccc2OCC2CC2)nc1N,Potency,[1],8.29 µM (active)
same,Potency,[2],inactive
same,outcome,[3],inactive
O=C(c1ccc(F)cc1)N1CCC[C@H](c2nc(-c3ccc(F)cc3)no2)C1,Potency,[1],inactive
same,Potency,[2],inactive
same,outcome,[3],inactive
CC(C)C[C@H](NC(=O)CNC(=O)c1cc(Cl)ccc1Cl)B1OC(=O)CC(CC(=O)O)(C(=O)O)O1 (stereo not given in full),Potency,[1],0.294 µM (active)
same,Potency,[2],inactive
same,outcome,[3],inactive
CCCNS(=O)(=O)Nc1ncnc(OCCOc2ncc(Br)cn2)c1-c1ccc(Br)cc1,Potency,[1],inactive
same,Potency,[2],inactive
same,outcome,[3],inactive
CCN(C(=O)c1c(O)c2c(Cl)cccc2n(C)c1=O)c1ccccc1,Potency,[1],inactive
same,Potency,[2],inactive
same,outcome,[3],inactive
O=C(Nc1nnc(-c2ccco2)o1)c1cc(-c2ccccc2)nc2ccccc12,Potency,[1],inactive
same,Potency,[2],inactive
same,outcome,[3],inactive
CCOC(=O)[C@@H](N)Cc1ccc(-c2cc(O[C@H](c3ccc(Cl)cc3-n3ccc(C)n3)C(F)(F)F)nc(N)n2)cc1,Potency,[1],9.3 µM (active)
same,Potency,[2],inactive
same,outcome,[3],inactive
COC[C@H](NC(=O)c1cnc(C)s1)C(=O)N[C@@H](COC)C(=O)N[C@@H](Cc1ccccc1)C(=O)[C@@]1(C)CO1,Potency,[1],0.0523 µM (active)
same,Potency,[2],inactive
same,outcome,[3],inactive
"Cc1c2oc3c(C)ccc(C(=O)NC4C(=O)NC(C(C)C)C(=O)N5CCCC5C(=O)N(C)CC(=O)N(C)C(C(C)C)C(=O)OC4C)c3nc-2c(C(=O)NC2C(=O)NC(C(C)C)C(=O)N3CCCC3C(=O)N(C)CC(=O)N(C)C(C(C)C)C(=O)OC2C)c(N)c1=O (stereo not given) (I: TVP[Sar][NMeV] / II: TVP[Sar][NMeV]; ester I:1-I:C, II:1-II:C; linker I:N-II:N via Actinocin(9to1); configuration not given here)",Potency,[1],0.114 µM (active)
same,Potency,[2],inactive
same,outcome,[3],inactive
COc1ccc2cc([S+]([O-])Cc3ncc(C)c(OC)c3C)nc2c1,outcome,[4],inactive
same,outcome,[5],inactive
same,outcome,[6],inactive
same,Potency,[2],inactive
CC(C(C)N1CC(=O)NC(=O)C1)N1CC(=O)NC(=O)C1 (stereo not given),Potency,[1],inactive
same,outcome,[3],inactive
NC(=O)c1ncn([C@@H]2O[C@H](CO)[C@@H](O)[C@@H]2O)c1N,Potency,[2],inactive
CNC(=O)Nc1ccc(-c2nc(N3CC4CCC(C3)O4)c3cnn(C4CCC5(CC4)OCCO5)c3n2)cc1,Potency,[2],inactive
CCS(=O)(=O)Nc1ccc2[nH]c(O)c(C(=Nc3ccc(CN4CCCCC4)cc3)c3ccccc3)c2c1,Potency,[1],2.62 µM (active)
same,Potency,[2],inactive
same,outcome,[3],inactive
C[C@H]1COc2c(N3CCN(C)CC3)c(F)cc3c(=O)c(C(=O)O)cn1c23,Potency,[1],inactive
same,outcome,[3],inactive
CC(=O)O[C@@]12CO[C@H]1C[C@H](O)[C@@]1(C)C(=O)[C@H](O)C3=C(C)[C@@H](OC(=O)C(O)[C@@H](NC(=O)OC(C)(C)C)c4ccccc4)C[C@@](O)([C@@H](OC(=O)c4ccccc4)[C@@H]21)C3(C)C (stereo not given in full),Potency,[2],inactive
